About 7,900 targets were measured; listed, in parts, are those with a hit and a random draw of the rest. About 0.6% of all pairs of compound and target were hits.
Legend:
Assay in all cases: log2 fold change, soluble protein after heating vs DMSO (PISA); higher = thermal stabilisation; K562 cells, 10 uM, 30 min; active = over 0.2 and 3.5 SD of the protein, either way, in both replicates (recomputed)
[1] = compound: C1=CC=C(C=C1)[C@H](COC2=CC3=C(C=C2)NC(=O)N3)NC(=O)C4=CC=CN(C4=O)CC5=CC(=C(C=C5)F)F
Summary of the method: (§1)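 Soluble protein was defined as the supernatant after 21,000xg for 90 min. It came from K562 cells at 2×10^6 cells/mL given 10 μM compound for 30 min, heated in aliquots for 3 min across 48°C-58°C, pooled, and extracted in PBS with 0.5% NP-40 at 4°C, and was quantified by TMTpro 16plex LC-MS/MS with equalised channel sums. Thermal stability against control samples, from duplicates, is reported as log2 fold change.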

[2] = compound: CC1=C(SC2=C1C(=N[C@H](C3=NN=C(N32)C)CC(=O)N)C4=CC=C(C=C4)Cl)C
Summary of the method: as §1

[3] = compound: CC1=C2C(=CC=C1)N=C(N(C2=O)C3=CC=CC=C3C)CN4C=NC5=C(N=CN=C54)N
Summary of the method: as §1

[4] = compound: Cc1sc2c(c1C)C(c1ccc(Cl)cc1)=N[C@@H](CC(=O)OC(C)(C)C)c1nnc(C)n1-2
Summary of the method: as §1

[5] = compound: c1ccc([C@@H]2C[C@H]2NC2CCNCC2)cc1
Summary of the method: as §1

Measured: log2 fold change

BRD3 (UniProt Q15059)
active: [2] 1.9 | [4] 1.56
inactive: [1] 0.002 | [3] 0 | [5] -0.021

AKR1C2 (UniProt P52895)
Sequence of UniProt P52895 (P52895 whole entry, looked up): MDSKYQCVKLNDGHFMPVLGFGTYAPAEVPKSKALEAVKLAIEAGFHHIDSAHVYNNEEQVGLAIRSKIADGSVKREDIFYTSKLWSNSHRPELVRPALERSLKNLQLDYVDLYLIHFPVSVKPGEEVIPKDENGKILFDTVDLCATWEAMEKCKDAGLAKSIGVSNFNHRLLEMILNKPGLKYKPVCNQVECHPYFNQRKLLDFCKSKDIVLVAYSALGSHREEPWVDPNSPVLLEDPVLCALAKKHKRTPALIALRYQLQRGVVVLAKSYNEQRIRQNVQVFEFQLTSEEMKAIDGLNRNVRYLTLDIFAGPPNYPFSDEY
inactive: [1] 0 | [2] -0.04 | [3] 0.086 | [4] 0.057 | [5] -0.011

ALDH18A1 (UniProt P54886)
Sequence of UniProt P54886 (P54886 whole entry, looked up): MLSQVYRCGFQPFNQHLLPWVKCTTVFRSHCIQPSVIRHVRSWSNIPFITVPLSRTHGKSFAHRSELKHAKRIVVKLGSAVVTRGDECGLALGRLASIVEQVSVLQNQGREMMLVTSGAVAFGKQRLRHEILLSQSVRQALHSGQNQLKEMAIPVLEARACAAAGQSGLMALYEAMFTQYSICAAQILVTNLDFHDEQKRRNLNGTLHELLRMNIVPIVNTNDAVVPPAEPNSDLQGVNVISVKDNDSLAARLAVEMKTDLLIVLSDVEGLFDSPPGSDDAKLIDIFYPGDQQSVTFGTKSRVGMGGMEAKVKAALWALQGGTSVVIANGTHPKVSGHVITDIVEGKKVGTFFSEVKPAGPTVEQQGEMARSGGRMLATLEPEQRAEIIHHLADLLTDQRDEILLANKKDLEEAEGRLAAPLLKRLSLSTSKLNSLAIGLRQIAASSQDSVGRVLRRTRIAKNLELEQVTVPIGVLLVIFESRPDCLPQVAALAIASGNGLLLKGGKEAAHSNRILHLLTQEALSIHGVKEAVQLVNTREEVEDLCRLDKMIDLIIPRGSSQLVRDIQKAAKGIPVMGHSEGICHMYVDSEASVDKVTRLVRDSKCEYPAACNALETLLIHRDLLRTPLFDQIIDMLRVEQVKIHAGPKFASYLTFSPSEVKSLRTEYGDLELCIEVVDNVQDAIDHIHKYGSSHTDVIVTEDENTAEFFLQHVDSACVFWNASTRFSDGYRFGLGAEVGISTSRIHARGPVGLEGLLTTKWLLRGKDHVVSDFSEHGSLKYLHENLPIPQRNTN
inactive: [1] -0.107 | [2] -0.038 | [3] 0.028 | [4] 0.018 | [5] 0.02

ANAPC2 (UniProt Q9UJX6)
Sequence of UniProt Q9UJX6 (Q9UJX6 whole entry, looked up): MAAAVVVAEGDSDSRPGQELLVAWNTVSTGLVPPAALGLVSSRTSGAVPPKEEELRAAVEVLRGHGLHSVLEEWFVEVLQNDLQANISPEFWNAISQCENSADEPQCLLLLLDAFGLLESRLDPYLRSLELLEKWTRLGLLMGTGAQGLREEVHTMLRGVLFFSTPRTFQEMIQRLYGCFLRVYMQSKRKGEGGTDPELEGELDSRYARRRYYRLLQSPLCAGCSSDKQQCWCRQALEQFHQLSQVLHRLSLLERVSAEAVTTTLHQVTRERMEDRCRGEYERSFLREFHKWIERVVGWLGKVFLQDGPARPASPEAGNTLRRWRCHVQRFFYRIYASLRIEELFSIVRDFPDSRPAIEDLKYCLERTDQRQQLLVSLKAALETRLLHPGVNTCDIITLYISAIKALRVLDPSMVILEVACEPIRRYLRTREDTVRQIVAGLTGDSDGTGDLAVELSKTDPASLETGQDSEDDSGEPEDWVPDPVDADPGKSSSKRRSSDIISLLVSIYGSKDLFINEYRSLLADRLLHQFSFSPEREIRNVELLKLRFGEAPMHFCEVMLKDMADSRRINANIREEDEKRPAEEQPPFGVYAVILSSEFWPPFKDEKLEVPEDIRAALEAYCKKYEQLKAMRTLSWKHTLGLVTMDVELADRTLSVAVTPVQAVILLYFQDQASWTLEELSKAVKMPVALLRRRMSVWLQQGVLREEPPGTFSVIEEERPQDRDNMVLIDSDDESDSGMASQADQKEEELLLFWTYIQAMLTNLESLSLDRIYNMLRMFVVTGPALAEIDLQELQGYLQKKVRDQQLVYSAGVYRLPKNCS
inactive: [1] -0.017 | [2] 0.016 | [3] -0.005 | [4] 0.017 | [5] -0.049

BZW2 (UniProt Q9Y6E2)
inactive: [1] -0.069 | [2] 0.042 | [3] 0.025 | [4] -0.033 | [5] -0.014

AAMP (UniProt Q13685)
inactive: [1] -0.015 | [2] -0.013 | [3] 0.014 | [4] -0.032 | [5] 0.021

ATP1A1 (UniProt P05023)
inactive: [1] 0.009 | [2] 0.051 | [3] -0.045 | [4] 0 | [5] -0.01

ABHD11 (UniProt Q8NFV4)
inactive: [1] -0.008 | [2] 0.127 | [3] 0.136 | [4] -0.12 | [5] -0.037

AK6 (UniProt Q9Y3D8)
inactive: [1] -0.043 | [2] 0.042 | [3] 0.2 | [4] -0.014 | [5] -0.008

BRIP1 (UniProt Q9BX63)
inactive: [1] 0.042 | [2] -0.005 | [3] 0 | [4] -0.042 | [5] 0.122

ACSL4 (UniProt O60488)
inactive: [1] -0.08 | [2] 0.1 | [3] 0.132 | [4] 0.025 | [5] -0.031

ATAD3A isoform 2 (UniProt Q9NVI7)
inactive: [1] -0.019 | [2] -0.037 | [3] -0.052 | [4] 0.08 | [5] 0.054

ADAMTS5 (UniProt Q9UNA0)
inactive: [1] 0.149 | [2] 0.106 | [3] 0.152 | [4] -0.076 | [5] -0.028

ATP6V1F isoform 2 (UniProt Q16864)
inactive: [1] 0.015 | [2] -0.144 | [3] -0.138 | [4] -0.126 | [5] 0.02

ACO2 (UniProt Q99798)
Sequence of UniProt Q99798 (Q99798 whole entry, looked up): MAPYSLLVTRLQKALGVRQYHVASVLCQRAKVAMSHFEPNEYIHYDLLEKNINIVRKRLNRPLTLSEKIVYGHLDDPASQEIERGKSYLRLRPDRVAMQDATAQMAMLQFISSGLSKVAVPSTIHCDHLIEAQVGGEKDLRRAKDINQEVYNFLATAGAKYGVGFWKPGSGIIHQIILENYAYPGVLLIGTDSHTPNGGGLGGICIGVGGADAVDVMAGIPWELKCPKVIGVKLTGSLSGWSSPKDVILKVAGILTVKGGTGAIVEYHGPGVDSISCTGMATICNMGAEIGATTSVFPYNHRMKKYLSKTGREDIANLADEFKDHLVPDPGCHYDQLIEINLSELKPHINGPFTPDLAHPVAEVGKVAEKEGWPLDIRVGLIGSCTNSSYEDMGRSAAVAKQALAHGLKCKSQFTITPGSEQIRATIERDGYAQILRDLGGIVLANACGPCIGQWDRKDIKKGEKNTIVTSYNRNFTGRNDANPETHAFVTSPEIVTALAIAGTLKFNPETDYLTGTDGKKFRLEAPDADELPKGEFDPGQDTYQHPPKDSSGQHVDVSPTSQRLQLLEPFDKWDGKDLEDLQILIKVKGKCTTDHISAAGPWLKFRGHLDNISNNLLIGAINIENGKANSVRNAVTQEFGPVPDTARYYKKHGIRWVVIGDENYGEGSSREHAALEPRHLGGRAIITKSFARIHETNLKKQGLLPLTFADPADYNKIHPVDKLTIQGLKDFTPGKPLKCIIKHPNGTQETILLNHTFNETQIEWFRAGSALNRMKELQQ
inactive: [1] 0 | [2] 0.067 | [3] 0.044 | [4] -0.023 | [5] -0.046

BCAP29 isoform 2 (UniProt Q9UHQ4)
inactive: [1] -0.017 | [2] 0.029 | [3] 0.035 | [4] -0.008 | [5] 0.032

ATF1 (UniProt P18846)
active: [5] -0.391
inactive: [1] -0.054 | [2] 0.11 | [3] -0.001 | [4] -0.014

ABHD17A isoform 2 (UniProt Q96GS6)
Sequence of UniProt Q96GS6 (Q96GS6 whole entry, looked up): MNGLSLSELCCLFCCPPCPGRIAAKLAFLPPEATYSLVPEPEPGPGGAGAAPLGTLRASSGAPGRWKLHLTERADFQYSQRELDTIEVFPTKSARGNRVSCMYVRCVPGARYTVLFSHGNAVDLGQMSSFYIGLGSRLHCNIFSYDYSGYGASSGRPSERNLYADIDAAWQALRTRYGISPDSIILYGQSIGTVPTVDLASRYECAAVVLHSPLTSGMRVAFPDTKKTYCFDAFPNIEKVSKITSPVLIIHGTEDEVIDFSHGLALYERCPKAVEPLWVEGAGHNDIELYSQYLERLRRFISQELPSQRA
inactive: [1] 0.029 | [2] 0.079 | [3] 0.122 | [4] -0.148 | [5] -0.012

ARPP19 (UniProt P56211)
Sequence of UniProt P56211 (P56211 whole entry, looked up): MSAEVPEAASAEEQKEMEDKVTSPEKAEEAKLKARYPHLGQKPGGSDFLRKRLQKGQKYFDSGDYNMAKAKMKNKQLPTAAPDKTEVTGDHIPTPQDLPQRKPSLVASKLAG
inactive: [1] 0.003 | [2] 0.021 | [3] -0.076 | [4] 0.031 | [5] -0.007

ACBD6 (UniProt Q9BR61)
inactive: [1] -0.033 | [2] 0.087 | [3] 0.1 | [4] -0.072 | [5] 0.073

BRAF (UniProt P15056)
inactive: [1] -0.04 | [2] 0.075 | [3] 0.041 | [4] -0.018 | [5] -0.027

ATP6V1H (UniProt Q9UI12)
inactive: [1] -0.003 | [2] 0.065 | [3] 0.029 | [4] -0.019 | [5] -0.116

ATP5ME (UniProt P56385)
inactive: [1] 0.028 | [2] 0.117 | [3] 0.007 | [4] -0.072 | [5] 0.014

BLOC1S3 (UniProt Q6QNY0)
inactive: [1] -0.048 | [2] 0.084 | [3] 0.088 | [4] -0.113 | [5] -0.06

AFDN isoform 5 (UniProt P55196)
inactive: [1] -0.04 | [2] 0.055 | [3] 0.069 | [4] -0.018 | [5] -0.023

ARFRP1 (UniProt Q13795)
inactive: [1] 0 | [2] -0.066 | [3] -0.03 | [4] -0.021 | [5] 0.029

ATP13A2 (UniProt Q9NQ11)
inactive: [1] 0.031 | [2] -0.075 | [3] 0.007 | [4] -0.062 | [5] 0.092

ATG9A (UniProt Q7Z3C6)
inactive: [1] 0.018 | [2] 0.014 | [3] 0.021 | [4] -0.028 | [5] -0.05

ACOX3 (UniProt O15254)
inactive: [1] 0.015 | [2] 0.238 | [3] -0.185 | [4] 0.131 | [5] 0.077

APH1A (UniProt Q96BI3)
inactive: [1] -0.015 | [2] 0.009 | [3] -0.21 | [4] -0.08 | [5] -0.153

ACAD9 (UniProt Q9H845)
inactive: [1] 0.012 | [2] 0.028 | [3] 0.031 | [4] 0.022 | [5] 0.009

ATP6AP1 (UniProt Q15904)
inactive: [1] 0.014 | [2] -0.069 | [3] -0.009 | [4] -0.055 | [5] -0.022

ACSF3 (UniProt Q4G176)
inactive: [1] 0.037 | [2] 0.086 | [3] 0.12 | [4] -0.067 | [5] 0.063

AP2A1 (UniProt O95782)
Sequence of UniProt O95782 (O95782 whole entry, looked up): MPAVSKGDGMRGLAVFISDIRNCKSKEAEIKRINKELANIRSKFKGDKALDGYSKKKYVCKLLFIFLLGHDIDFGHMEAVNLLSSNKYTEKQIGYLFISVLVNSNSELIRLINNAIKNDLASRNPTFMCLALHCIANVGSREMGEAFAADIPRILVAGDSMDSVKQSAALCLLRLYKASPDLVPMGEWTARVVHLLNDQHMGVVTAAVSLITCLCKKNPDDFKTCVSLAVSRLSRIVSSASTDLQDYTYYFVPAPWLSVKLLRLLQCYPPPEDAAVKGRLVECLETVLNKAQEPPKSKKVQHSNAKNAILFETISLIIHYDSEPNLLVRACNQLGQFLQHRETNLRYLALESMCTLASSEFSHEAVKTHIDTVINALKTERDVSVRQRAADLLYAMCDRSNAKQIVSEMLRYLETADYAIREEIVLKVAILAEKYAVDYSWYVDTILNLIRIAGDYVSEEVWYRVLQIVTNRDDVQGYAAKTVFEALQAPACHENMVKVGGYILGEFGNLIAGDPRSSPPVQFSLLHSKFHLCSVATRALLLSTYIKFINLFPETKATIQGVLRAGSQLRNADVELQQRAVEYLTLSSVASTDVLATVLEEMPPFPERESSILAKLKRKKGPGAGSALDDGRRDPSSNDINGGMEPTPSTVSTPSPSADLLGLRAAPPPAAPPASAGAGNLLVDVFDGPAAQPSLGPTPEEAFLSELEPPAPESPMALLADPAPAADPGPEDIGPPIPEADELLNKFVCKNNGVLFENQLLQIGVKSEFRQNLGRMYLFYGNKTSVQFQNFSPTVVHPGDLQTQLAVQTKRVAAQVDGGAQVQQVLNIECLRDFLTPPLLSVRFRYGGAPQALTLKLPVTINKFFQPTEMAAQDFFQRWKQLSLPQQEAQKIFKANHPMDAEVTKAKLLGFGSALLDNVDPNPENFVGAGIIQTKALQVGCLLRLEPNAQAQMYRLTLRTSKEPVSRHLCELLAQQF
inactive: [1] -0.001 | [2] -0.021 | [3] -0.028 | [4] 0.047 | [5] -0.005

ACIN1 (UniProt Q9UKV3)
inactive: [1] 0.003 | [2] 0.095 | [3] 0.038 | [4] 0.023 | [5] -0.018

ARFIP1 (UniProt P53367)
inactive: [1] 0.04 | [2] 0.042 | [3] 0.051 | [4] -0.065 | [5] -0.03

ADD1 isoform 4 (UniProt P35611)
inactive: [1] -0.03 | [2] 0.04 | [5] 0.217

ASB6 (UniProt Q9NWX5)
inactive: [1] -0.065 | [3] 0.178

AFDN isoform 1 (UniProt P55196)
inactive: [1] 0.038 | [2] -0.119 | [3] 0.029 | [5] 0.177

AUH (UniProt Q13825)
inactive: [1] 0.015 | [2] 0.065 | [3] -0.116 | [4] -0.042 | [5] -0.001

ANGEL1 (UniProt Q9UNK9)
inactive: [1] -0.256 | [3] -0.172 | [4] -0.042

ACSL6 isoform 1 (UniProt Q9UKU0)
inactive: [1] 0.012 | [3] 0.29 | [4] -0.009

ARMC8 isoform 6 (UniProt Q8IUR7)
inactive: [1] 0.053 | [3] 0.088

BRMS1 (UniProt Q9HCU9)
inactive: [4] -0.011

BAIAP2 isoform 4 (UniProt Q9UQB8)
Sequence of UniProt Q9UQB8 (Q9UQB8 whole entry, looked up): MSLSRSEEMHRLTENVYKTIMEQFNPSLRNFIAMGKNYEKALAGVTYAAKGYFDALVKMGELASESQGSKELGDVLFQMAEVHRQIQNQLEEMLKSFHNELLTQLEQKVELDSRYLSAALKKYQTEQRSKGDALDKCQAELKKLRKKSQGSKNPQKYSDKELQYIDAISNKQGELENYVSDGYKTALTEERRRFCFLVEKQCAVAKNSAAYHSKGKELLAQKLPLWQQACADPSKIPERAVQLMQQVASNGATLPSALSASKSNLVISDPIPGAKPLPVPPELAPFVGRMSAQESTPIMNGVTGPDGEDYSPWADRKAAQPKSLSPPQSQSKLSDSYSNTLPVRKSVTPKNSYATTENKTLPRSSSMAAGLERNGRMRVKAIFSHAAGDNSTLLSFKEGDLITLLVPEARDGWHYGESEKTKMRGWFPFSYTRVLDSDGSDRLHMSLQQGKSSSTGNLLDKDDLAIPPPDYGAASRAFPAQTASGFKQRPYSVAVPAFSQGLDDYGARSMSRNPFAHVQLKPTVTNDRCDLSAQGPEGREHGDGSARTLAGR
inactive: [2] 0.029 | [4] -0.206 | [5] 0.151

APPL1 (UniProt Q9UKG1)
inactive: [1] -0.027 | [2] 0.122 | [3] 0.086 | [4] -0.025 | [5] -0.049

ACVR1 (UniProt Q04771)
inactive: [2] 0.061 | [3] 0.041 | [4] -0.218 | [5] 0.072

ABCA4 (UniProt P78363)
inactive: [1] 0.174 | [2] 0.297 | [4] 0.03 | [5] -0.128

APOBEC3G (UniProt Q9HC16)
inactive: [1] 0.089 | [3] 0.436 | [4] 0.147

APAF1 (UniProt O14727)
inactive: [2] 0.031 | [3] 0.112 | [5] 0.055

ABCA3 (UniProt Q99758)
inactive: [1] 0.239 | [2] 0.002 | [3] -0.05 | [4] 0.02 | [5] -0.035

BRIX1 (UniProt Q8TDN6)
Sequence of UniProt Q8TDN6 (Q8TDN6 whole entry, looked up): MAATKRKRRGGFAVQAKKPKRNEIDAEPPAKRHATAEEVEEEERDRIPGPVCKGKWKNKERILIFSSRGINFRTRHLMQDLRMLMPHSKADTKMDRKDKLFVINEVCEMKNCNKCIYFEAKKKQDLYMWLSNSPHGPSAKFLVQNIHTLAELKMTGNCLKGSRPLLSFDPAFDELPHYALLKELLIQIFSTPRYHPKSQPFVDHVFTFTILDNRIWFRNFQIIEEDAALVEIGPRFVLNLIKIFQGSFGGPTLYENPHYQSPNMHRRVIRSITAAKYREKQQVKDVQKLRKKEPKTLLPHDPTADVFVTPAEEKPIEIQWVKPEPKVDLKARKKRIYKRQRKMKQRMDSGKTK
inactive: [1] 0.093 | [2] -0.349 | [3] -0.242 | [4] 0.244 | [5] -0.007

ACP1 (UniProt P24666)
inactive: [1] -0.058 | [2] -0.026 | [3] 0.184 | [4] -0.041 | [5] -0.416

AARSD1 (UniProt Q9BTE6)
inactive: [1] -0.081 | [2] -0.267 | [5] -0.068

AP2S1 (UniProt M0QZ21)
inactive: [4] -0.014

BAP18 isoform 3 (UniProt Q8IXM2)
inactive: [4] 0.041

AP4S1 (UniProt Q9Y587)
inactive: [1] -0.077 | [2] 0.133 | [3] 0.069 | [5] 0

ARMC10 (UniProt Q8N2F6)
inactive: [1] 0.035 | [2] -0.017 | [3] -0.006 | [4] 0.012 | [5] -0.009

— the supplement of paper PMC10849652
